The supplement of paper PMC13380429

System: Vero E6 infected with SARS-CoV-2
Test: inhibition of SARS-CoV-2 cytopathic effect; higher = more antiviral protection, active = above 15
Details: 48 h

Measured: inhibition of SARS-CoV-2 cytopathic effect

CCN1CCN(c2ccc(C(C)(C)NC(=O)c3cc4[nH]c5ccccc5c(=O)c4cc3F)cn2)CC1
inactive: 1 nM 0.53% | 8.33 nM -0.52% | 100 nM 3.59% | 833.33 nM 2.28%
active: 10000 nM 26.8%

Oc1cccc(Nc2ncc(F)c(Nc3cccc(O)c3)n2)c1
inactive: 1 nM 2.79% | 8.33 nM 0.2% | 100 nM 0.24% | 833.33 nM -2.05% | 10000 nM -5.48%

N#Cc1c(-c2ccccc2)cc(-c2cc(Br)ccc2O)[nH]c1=O
inactive: 1 nM 0.98% | 8.33 nM 2.69% | 100 nM 3% | 833.33 nM 2.87% | 10000 nM 3.55%

CCn1c(-c2nonc2N)nc2cncc(CNC3CCNCC3)c21
inactive: 1 nM 0.63% | 8.33 nM -1.43% | 100 nM -0.75% | 833.33 nM -2.49% | 10000 nM -3.57%
